The source of these data is PubChem BioAssay (NCATS).

SMILES strings stand for the structures. A number with no mark means an inactive call. Results filed as inconclusive are left out. The source made the active and inactive calls. Calls come from the whole dose curve; as a rule, active = well fitted curve in the direction sought with a large enough effect; inconclusive = small, poorly fitted or top-dose-only effect, or another doubt; inactive = no such curve, though single readings can be large; an effect the other way counts as inactive or inconclusive.

In assay [1] the target is Glutathione peroxidase 1 (Homo sapiens) (UniProt P07203). The assay is described as follows: Primary qHTS Assay for Inhibitors of Recombinant Selenoprotein Glutathione Peroxidase 1 (GPX1) (AID 1845191). For activity, negative = inhibition: % is set by controls: 0 for no effect and ±100 for the full control effect. Note: nearly all actives have a fitted effect of over 65% in size. The method, boiled down:
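GR-coupled assay: compounds preincubated 30 min at room temperature with GPX1, then reaction started with CHP; final 10 nM GPX1, 1 mM GSH, 0.5 mM CHP, 0.5 mM NADPH, 100 nM GR, 0.01% BSA, pH 7.5 Tris buffer. NADPH fluorescence (340/450 nm) read at 0 and 15 min.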
(qHTS replaces the single test concentration by a dilution series.)

For assay [2], the target named is Phospholipid hydroperoxide glutathione peroxidase GPX4 (Homo sapiens) (UniProt P36969). The assay is described as follows: Primary qHTS Assay for Inhibitors of Recombinant Selenoprotein Glutathione Peroxidase 4 (GPX4) (AID 1845192). For activity change, negative = inhibition: series mostly up to about 50 µM; % is set by controls: 0 for no effect and ±100 for the full control effect. Note: nearly all actives have a fitted effect of over 65% in size. Note: potency is the fitted concentration of half-maximal effect. The gist of the method: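 GR-coupled assay: recombinant GPX4 preincubated 30 min with compound at room temperature; final 200 nM GPX4, 1 mM GSH, 0.5 mM cumene hydroperoxide, 0.5 mM NADPH, 100 nM GR, 0.01% BSA, pH 7.5 Tris. NADPH fluorescence (340/450 nm) read at 0 and 15 min.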

Assay [3] concerns the target Luciferin 4-monooxygenase (Photinus pyralis) (UniProt P08659). The assay is described as follows: Primary firefly luciferase (FLuc) qHTS assay for identification of artifact compounds. (AID 1845220).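 For activity change, negative = inhibition: series mostly up to about 54 µM; plate controls were DMSO vehicle for no effect and no enzyme for full effect.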 Note: nearly all actives have a fitted effect of over 60% in size. The method, boiled down:
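Titrated compounds were incubated 15 min at RT, protected from light, with luciferin and ATP at 10 uM; reaction started with 10 nM FLuc, luminescence imaged at 5 min, and concentration-response fitted by Hill equation.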

Assay [4] can be described thus: Primary fluorescence-based thiol-reactive (MSTI) qHTS assay for identification of artifact compounds. (AID 1845221).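 For activity change, negative = thiol reactive: series mostly up to about 54 µM; thiol-reactive compounds lower the probe fluorescence signal.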 Note: nearly all actives have a fitted effect of over 65% in size. Note: potency is the fitted concentration of half-maximal effect. The method, boiled down:
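In PBS pH 7.4 with 2% DMSO, each compound met 4 uM MSTI for one hour at ambient temperature, shielded from light, before fluorescence detection.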

Assay [5] deals with Nanoluciferase (engineered Oplophorus gracilirostris luciferase). Nature of the assay: Primary Nanoluciferase (NLuc) qHTS assay for identification of artifact compounds. (AID 1845222).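 For activity, negative = inhibition: NLuc secreted into diluted conditioned medium of S16 cells; series mostly up to about 54 µM; 0% = DMSO and -100% = no enzyme.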 Note: potency is the fitted concentration of half-maximal effect. The gist of the method:
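qHTS format, against NLuc in S16 cell-conditioned medium. Nano-Glo substrate 1:100 was added after 15 min at room temperature. Luminescence was taken after a further 5 min.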

Phospholipid hydroperoxide glutathione peroxidase GPX4 (Homo sapiens), sequence (P36969 whole entry, looked up): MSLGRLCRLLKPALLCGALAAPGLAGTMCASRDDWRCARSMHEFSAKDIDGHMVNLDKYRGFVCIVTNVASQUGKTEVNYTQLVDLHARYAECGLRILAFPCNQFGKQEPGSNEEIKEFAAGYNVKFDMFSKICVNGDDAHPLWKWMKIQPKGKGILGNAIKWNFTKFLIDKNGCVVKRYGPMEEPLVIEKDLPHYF
Glutathione peroxidase 1 (Homo sapiens), sequence (P07203 whole entry, looked up): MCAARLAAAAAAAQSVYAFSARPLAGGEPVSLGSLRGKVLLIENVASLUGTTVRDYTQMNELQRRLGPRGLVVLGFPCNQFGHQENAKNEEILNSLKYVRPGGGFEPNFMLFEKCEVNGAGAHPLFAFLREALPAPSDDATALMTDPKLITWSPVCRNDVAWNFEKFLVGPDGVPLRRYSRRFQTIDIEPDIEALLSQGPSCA

On to `COC(=O)Nc1cc(Nc2cc(NC3CC3)c3ncc(C#N)n3n2)c(Cl)c(N2CCN(C)CC2)c1`, for which the Potency result in assay [1] and in assay [2] was “inactive” each time.

As for `CON=C1C[C@]2(C[C@@H]3C[C@@H](C/C=C(\C)C[C@@H](C)/C=C/C=C4\CO[C@@H]5[C@H](O)C(C)=C[C@@H](C(=O)O3)[C@]45O)O2)O[C@H](/C(C)=C/C(C)C)[C@H]1C`, the Potency result in assay [1] and in assay [2] was “inactive” each time.

Take `N#Cc1ccc(-c2ccc(S(=O)(=O)Nc3cccc(N)n3)cc2)cc1`: the Potency entry in assay [1], in assay [2], in assay [3], in assay [4] and in assay [5] was “inactive” throughout.

Turning to `C[C@H]1C[C@@H]2[C@H]([C@@H](O)C[C@@]3(C)[C@H]2CC[C@]3(O)C(=O)COC(=O)CCC(=O)O)[C@@]2(C)C=CC(=O)C=C12`, the Potency entry in assay [1] and in assay [2] was “inactive” in each case.

For `CN=C(NC)NCc1ccccc1`, the Potency result in assay [1] and in assay [2] was “inactive” in each case.

On to `COc1cc(C[C@@H]2NCCc3cc(O)c(O)cc32)cc(OC)c1OC`, for which the Potency result in assay [1] and in assay [2] was “inactive” each time.

Regarding `COc1ccc(CNCC(O)COc2ccc3[nH]c(=O)ccc3c2)cc1OC` (centres undefined), the Potency result in assay [1] and in assay [2] was “inactive” throughout.

For the compound `O=C(O)c1ccc(N2C(=O)/C(=C/c3ccc(-c4ccc([N+](=O)[O-])cc4)o3)C=C2c2ccccc2)cc1`, the Potency result in assay [1], in assay [2] and in assay [3] was “inactive” throughout. Moreover, the Potency in assay [4] was 423 nM (active).

Take `CC#CCC(C)[C@H](O)/C=C/[C@@H]1[C@H]2c3cccc(CCCC(=O)O)c3O[C@H]2C[C@H]1O` (some centres undefined): the Potency result in assay [1] and in assay [2] was “inactive” in each case.

Consider `C[C@@H](NC(=O)[C@H](O)c1cc(F)cc(F)c1)C(=O)N[C@@H]1C(=O)N(C)c2ccccc2-c2ccccc21`, for which the Potency entry in assay [1], in assay [2], in assay [3], in assay [4] and in assay [5] was “inactive” each time.

Take `Cc1ccc(-c2c(C(=O)CCl)n(CCCO)c3ncnc(N)c23)cc1`: the Potency result in assay [1], in assay [2], in assay [3], in assay [4] and in assay [5] was “inactive” throughout.

Regarding `Cc1nc(Nc2cnn(C3CCNCC3)c2)nc2c1N(C)C(=O)c1cc3ccccc3cc1N2C`, the Potency entry in assay [1], in assay [2], in assay [3] and in assay [4] was “inactive” each time.

As to `Fc1ccc(N2CCN(CCC3OCCc4ccccc43)CC2)cc1` (centres undefined), the Potency entry in assay [1], in assay [2], in assay [3], in assay [4] and in assay [5] was “inactive” throughout.

In the case of `CNC[C@@H]1CC[C@@H](N)[C@@H](O[C@H]2[C@H](O)[C@@H](O[C@H]3OC[C@](C)(O)[C@H](NC)[C@H]3O)[C@H](N)C[C@@H]2N)O1`, the Potency entry in assay [1] and in assay [2] was “inactive” each time.

In the case of `CC(=O)O[C@H]1CC2C(COC(=O)CC(C)C)=CO[C@@H](OC(=O)CC(C)C)C2[C@]12CO2` (some centres undefined), the Potency entry in assay [1], in assay [2], in assay [3], in assay [4] and in assay [5] was “inactive” each time.

`Cn1ccc(NC(=O)c2cc(Oc3ccc(C(=O)N4CCC4)c(F)c3)c3c(c2)OC(C)(C)C3)n1`: the Potency entry in assay [1], in assay [2], in assay [3], in assay [4] and in assay [5] was “inactive” in each case.

Turning to `CCCCCCCCCCCCCCCC(=O)OCCC1CCN(CCCN2c3ccccc3Sc3ccc(S(=O)(=O)N(C)C)cc32)CC1`, the Potency entry in assay [1] and in assay [2] was “inactive” throughout.

As for `C=C1C(=O)O[C@@H]2/C=C(/C)[C@@H](OC(C)=O)C/C=C(\C)C[C@@H](OC(=O)/C(=C/CO)CO)[C@@H]12`, the Potency result in assay [1], in assay [2], in assay [3], in assay [4] and in assay [5] was “inactive” throughout.

Turning to `CN1CCN(C2=Nc3ccccc3Cc3ccccc32)CC1`, the Potency entry in assay [1] and in assay [2] was “inactive” in each case.

As to `CCCCCCCCCCCCCCCC(=O)O[C@@H]1CC(C)=C(/C=C/C(C)=C/C=C/C(C)=C/C=C/C=C(C)/C=C/C=C(C)/C=C/C2=C(C)C[C@@H](OC(=O)CCCCCCCCCCCCCCC)CC2(C)C)C(C)(C)C1`, the Potency entry in assay [1] was “inactive”. The Potency in assay [2] is 1260 nM (active).

As to `C[C@@H]1O[C@@H](O[C@H]2[C@H](OC(=O)[C@]34CCC(C)(C)C[C@H]3C3=CCC5[C@@]6(C)C[C@H](O)[C@H](O[C@@H]7O[C@H](C(=O)O)[C@@H](O)[C@H](O)[C@H]7O)[C@@](C)(CO)C6[C@H](O)C[C@@]5(C)[C@]3(C)C[C@H]4O)O[C@@H](CO)[C@@H]2O)[C@H](O)[C@H](O)[C@H]1O[C@@H]1OC[C@@H](O)[C@H](O[C@H]2OC[C@](O)(CO)[C@H]2O)[C@H]1O` (some centres undefined), the outcome in assay [1] was “inactive [at 9.52 µM]”; in assay [2], “inactive [at 9.73 µM]”; in assay [3] it was “inactive [at 11.6 µM]”. Moreover, in assay [4], the activity change, negative = thiol reactive is 391% [at 11.5 µM]. The activity, negative = inhibition in assay [5] is 1.66% [at 11.6 µM].

Turning to `COc1cc(C#N)ccc1S(=O)(=O)Nc1ccc2c(c1)cc(C)c(=O)n2C`, the Potency result in assay [1], in assay [2], in assay [3], in assay [4] and in assay [5] was “inactive” in each case.

With `COc1ccc(NC(=O)c2ccc(-c3ccc(-c4nnc(C)o4)cc3C)cc2)cc1N1CCN(C)CC1`, the Potency entry in assay [1], in assay [2], in assay [3] and in assay [4] was “inactive” throughout. The Potency in assay [5] was 1510 nM (active).

As for `O=C(OCCO)c1ccccc1O`, the Potency entry in assay [1] and in assay [2] was “inactive” each time.

As to `CC(=O)OCC(=O)[C@@]1(O)[C@H](C)C[C@H]2[C@@H]3C[C@H](F)C4=CC(=O)C=C[C@]4(C)[C@H]3[C@@H](O)C[C@@]21C`, the Potency result in assay [1] and in assay [2] was “inactive” in each case.

Consider `CCCCCCCCCCCCCCCCCC(=O)[O][Al]`, for which the activity, negative = inhibition in assay [1] is -27.3% [at 4.49 µM]. In addition, the activity change, negative = inhibition in assay [2] is -12.8% [at 4.52 µM].

Regarding `CC(=O)O[C@@H]1CC2C(C)(C)C(=O)C=C[C@]2(C)C2CC[C@@]3(C)[C@H](c4ccoc4)OC(=O)[C@H]4O[C@]43[C@@]21C` (some centres undefined), the Potency entry in assay [1], in assay [2], in assay [3], in assay [4] and in assay [5] was “inactive” throughout.

In the case of `COC1CC/C=C(\C)C(=O)Nc2cc(O)cc(c2)CC(C)CC(OC)C(O)C(C)/C=C(\C)C1OC(N)=O` (centres undefined), the Potency entry in assay [1], in assay [2], in assay [3], in assay [4] and in assay [5] was “inactive” throughout.

Consider `O=C(O)c1cc2ccccc2c(Cc2c(O)c(C(=O)O)cc3ccccc23)c1O`, for which the Potency result in assay [1] and in assay [2] was “inactive” each time.

`CC#CCC(C)[C@H](O)/C=C/[C@@H]1[C@H]2C/C(=C/CCCC(=O)O)C[C@H]2C[C@H]1O` (some centres undefined): the Potency result in assay [1] and in assay [2] was “inactive” in each case.

Regarding `CN(C)Cc1ccccc1`, the Potency result in assay [1] and in assay [2] was “inactive” throughout.

In the case of `CN[C@@H]1CCc2[nH]c3ccc(C(N)=O)cc3c2C1`, the Potency entry in assay [1] and in assay [2] was “inactive” throughout.
